The record followed here is PubChem BioAssay (EPA / NIEHS).

A short description of assay [1]: APR_HepG2_CellCycleArrest_24hr: Apredica 24-hour HepG2 Assay for Cell Cycle Arrest (AID 2282905).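 Also: cell cycle arrest scored as ratio of 2N to 4N nuclear DNA content.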 The conditions noted are these: imaging, actives raise or lower the signal. In outline:
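Compounds (0.39 to 200 uM, final DMSO 0.5% v/v) are applied to HepG2 cells for 24 hours; cells are then fixed, permeabilized and nuclei labeled with Hoechst 33342. Automated imaging measures DNA content, and activity is fitted in both directions against DMSO.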

The nature of assay [2]: APR_HepG2_NuclearSize_24hr: Apredica 24-hour HepG2 Assay for Nuclear Size (AID 2282907). As to conditions: high-content imaging, actives raise or lower the signal. In outline: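 Nuclear size is measured by fluorescence high-content imaging of Hoechst-labelled HepG2 nuclei after 24 hr of treatment (0.39–200 uM, 0.5% DMSO). Cells are fixed in 3.7% formaldehyde before staining, and DMSO serves as the baseline for bidirectional curve fitting.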

A short description of assay [3]: APR_HepG2_CellLoss_24hr: Apredica 24-hour HepG2 Assay for Cell Loss (AID 2282908).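 As to AC50: fit in both directions so a hit may be cell loss or gain.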 The conditions noted are these: high-content imaging. In outline:
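Nuclear count serves as the viability measure: treated cells are fixed, permeabilized and labelled with Hoechst 33342, and six images per well are analysed to identify valid nuclei. Doses span 0.39–200 uM, and activity in either direction is scored against DMSO.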

Assay [4] is described as follows: APR_HepG2_MicrotubuleCSK_24hr: Apredica 24-hour HepG2 Assay for Microtubule CSK Stabilty (AID 2282909). The conditions noted are these: HepG2 microtubule cytoskeleton imaging, actives raise or lower the signal. The method in brief:
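Compounds were applied to HepG2 cells for 24 hours across 0.39–200 uM in duplicate, with final DMSO at 0.5% v/v. Fixed, permeabilized cells were labeled for alpha-tubulin and nuclei, and tubulin fluorescence was quantified by imaging, fitted bidirectionally against DMSO.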

Assay [5] in a line: APR_HepG2_MitoMembPot_24hr: Apredica 24-hour HepG2 Assay for Mitochondrial Membrane Potential (AID 2282911). As to conditions: imaging, actives raise or lower the signal. In outline:
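Cells are dosed for 24 hr across 0.39 to 200 uM with solvent held at 0.5% DMSO. They are then stained with 250 nM MitoTracker Red CMXRos for 30 min, fixed in 3.7% formaldehyde and imaged.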

The nature of assay [6]: APR_HepG2_MitoMass_24hr: Apredica 24-hour HepG2 Assay for Mitochondrial Mass (AID 2282912). As to conditions: high-content imaging, actives raise or lower the signal. The method in brief: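 After 24 hr of treatment at 0.39 to 200 uM, HepG2 cells take up 250 nM MitoTracker Red CMXRos for 30 min and are then fixed with 3.7% formaldehyde. Per-well images are quantified, and any change in either direction is scored against solvent.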

Assay [7] can be described thus: APR_HepG2_p53Act_24hr: Apredica 24-hour HepG2 Assay for p53 Activation (AID 2282913).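 Also: p53 protein immunofluorescence averaged per cell in HepG2 with Hoechst nuclei.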 The conditions noted are these: high-content imaging, actives raise or lower the signal. In outline: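 Human HepG2 liver cells; 24 hr cpd treatment, 0.39–200 uM, 0.5% DMSO final. Fixed in 3.7% formaldehyde, permeabilized with 0.5% Triton X-100, stained with anti-p53/Cy5 plus Hoechst 33342. Six images per well at 20x; gain or loss vs DMSO.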

A short description of assay [8]: APR_HepG2_CellCycleArrest_72hr: Apredica 72-hour HepG2 Assay for Cell Cycle Arrest (AID 2282914). The conditions noted are these: high-content imaging, actives raise or lower the signal. In outline:
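Read-out is Hoechst-stained nuclear DNA content measured by automated fluorescence imaging (20x, six images per well), fitted in both directions relative to DMSO. Human HepG2 liver cells received 0.39–200 uM compound for 72 hr at 0.5% v/v DMSO.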

The nature of assay [9]: APR_HepG2_P-H2AX_72hr: Apredica 72-hour HepG2 Assay for H2AX Phosphorylation (AID 2282916).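 Also: phospho-histone H2A.x immunostain intensity per cell marking DNA damage.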 As to conditions: imaging, actives raise or lower the signal. In outline: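 Human hepatoma HepG2 cells are dosed across ten concentrations (0.39 to 200 uM, 0.5% v/v DMSO) and incubated 72 hr. Phospho-histone H2A.x is then detected by antibody staining alongside c-Jun and Hoechst, and quantified by automated fluorescence imaging.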

A short description of assay [10]: APR_HepG2_MicrotubuleCSK_72hr: Apredica 72-hour HepG2 Assay for Microtubule CSK Stabilty (AID 2282919). As to conditions: HepG2 microtubule cytoskeleton, high-content imaging, actives raise or lower the signal. The method in brief: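 HepG2, 72 hr cmpd exposure, 0.39–200 uM (10 pts, duplicate), 0.5% DMSO. 3.7% formaldehyde fix, 0.5% Triton perm, anti-alpha-tubulin/Cy5 plus Hoechst. HCS fluorescence intensity; bidirectional fit vs DMSO baseline; taxol as positive control.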

Assay [11] is described as follows: APR_HepG2_P-H2AX_24hr: Apredica 24-hour HepG2 Assay for H2AX Phosphorylation (AID 2282920). As to conditions: high-content imaging, actives raise or lower the signal. In outline: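 HepG2, 24 hr, cpd 0.39–200 uM (10 conc, duplicate), DMSO 0.5% v/v final. Fix 3.7% formaldehyde, Triton X-100 permeabilize, anti-phospho-H2A.x 1:200 + Hoechst 2 ug/mL. Imaged, bidirectional fit vs DMSO.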

Assay [12] is described as follows: APR_HepG2_StressKinase_72hr: Apredica 72-hour HepG2 Assay for Stress Kinase (AID 2282921). The conditions noted are these: HepG2 stress kinase (phospho-c-Jun) imaging, actives raise or lower the signal. In outline:
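After a 72 h compound treatment spanning 0.39 to 200 uM, formaldehyde-fixed cells are labelled for phosphorylated c-Jun and nuclei, imaged by automated fluorescence microscopy, and activity is fitted in both directions relative to DMSO controls.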

Assay [13] is described as follows: APR_HepG2_StressKinase_24hr: Apredica 24-hour HepG2 Assay for Stress Kinase (AID 2282922). As to conditions: HepG2 stress kinase (phospho-c-Jun) imaging, actives raise or lower the signal. The method in brief: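 Read-out: phospho-c-Jun immunofluorescence (Cy3 secondary) quantified by high-content imaging at 20x, nuclei defined by Hoechst 33342. Human HepG2 liver cells dosed 24 hr, 0.39–200 uM, DMSO 0.5% v/v; gain or loss of signal fitted relative to DMSO.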

Assay [14] is described as follows: APR_HepG2_p53Act_72hr: Apredica 72-hour HepG2 Assay for p53 Activation (AID 2282923).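 Also: average cellular p53 protein immunofluorescence intensity in HepG2 cells.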 The conditions noted are these: high-content imaging, actives raise or lower the signal. In outline:
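Imaging-based endpoint: after 72 hr compound exposure (up to 200 uM, 0.5% DMSO), fixed and permeabilized monolayers were labelled with anti-p53 antibody and imaged; signal change in either direction was fitted relative to DMSO controls.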

Assay [15] can be described thus: APR_HepG2_MitoMass_72hr: Apredica 72-hour HepG2 Assay for Mitochondrial Mass (AID 2282924).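 Also: MitoTracker Red CMXRos stain intensity per cell imaged as mitochondrial mass.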 The conditions noted are these: high-content imaging, actives raise or lower the signal. The method in brief: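 Read-out: MitoTracker Red fluorescence intensity from automated imaging (20x, six fields per well) in human HepG2 liver cells. Dosing ran 72 hr, 0.39–200 uM, 0.5% DMSO; bidirectional curve fitting versus DMSO baseline.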

The nature of assay [16]: APR_HepG2_NuclearSize_72hr: Apredica 72-hour HepG2 Assay for Nuclear Size (AID 2282925). As to conditions: high-content imaging, actives raise or lower the signal. In outline: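 Read-out: nuclear diameter from Hoechst 33342 images (ArrayScan, 20x, six fields/well), via cell-cycle image analysis. HepG2 were dosed 0.39–200 uM for 72 hr in 0.5% DMSO. Bidirectional fit relative to DMSO.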

Assay [17] can be described thus: APR_HepG2_MitoMembPot_72hr: Apredica 72-hour HepG2 Assay for Mitochondrial Membrane Potential (AID 2282917). As to conditions: imaging, actives raise or lower the signal. The method in brief:
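HepG2 cells dosed 72 hr with compound at 0.39–200 uM in duplicate, 0.5% v/v DMSO final. Mitochondria stained with 250 nM MitoTracker Red CMXRos for 30 min before formaldehyde fixation, imaged by high-content fluorescence; bidirectional fit versus DMSO.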

A short description of assay [18]: APR_HepG2_MitoticArrest_72hr: Apredica 72-hour HepG2 Assay for Mitotic Arrest (AID 2282918). As to conditions: high-content imaging, actives raise or lower the signal. The method in brief:
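Read-out is phospho-histone H3 immunofluorescence with Hoechst nuclear segmentation, imaged at 20x. Human HepG2 liver cells received ten concentrations (0.39–200 uM, final DMSO 0.5% v/v) for 72 hr before fixation. Gain or loss of signal was fitted relative to DMSO.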

Structures are written as SMILES. The source made the active and inactive calls. The calls were made as follows: active = hit-call score of the fitted dose curve at least 0.9, where 1 is the maximum; inactive = score below 0.9.

On to `CC(C)(O)c1coc(S(=O)(=O)NC(=O)Nc2c3c(cc4c2CCC4)CCC3)c1`, for which the outcome in assay [1], in [2], in assay [3], in [4], in assay [5] and in assay [6] was inactive. For the same compound, the compound was classed as inactive in [7], in assay [8], in [9], in [10], in [11] and in [12]. Moreover, the compound was classed as inactive in [13], in assay [14], in assay [15] and in [16].
`Oc1ccc2c(c1)-c1ccccc1C2`: the compound was classed as inactive in assay [1], in assay [2], in assay [4], in assay [5], in [10] and in assay [12]. Moreover, the outcome in assay [13] and in assay [15] was inactive. Also, the AC50 in assay [3] is 100 µM (active); in assay [6], 111 µM (active); in [7], 100 µM (active); in assay [8], 124 µM (active); in assay [9] it was 89 µM (active); in assay [17], 106 µM (active). In addition, the results for the AC50 in assay [11] and in assay [14] were 117 µM (active) and 47.7 µM (active), respectively.
Turning to `CC(=O)c1ccc2c(c1)[C@H](NC(=O)c1ccc(F)cc1)[C@@H](O)C(C)(C)O2`, the call in assay [1], in assay [2], in assay [3], in [4], in assay [5] and in [6] was inactive. Besides, the call in assay [7], in [8], in assay [9], in assay [18], in assay [10] and in [11] was inactive. Also, the call in assay [12], in [13], in assay [14] and in assay [15] was inactive.
`Fc1ccccc1[C@@H](F)COC1CCC(Nc2ncnc3[nH]ncc23)CC1` (stereo not given in full): the AC50 is 62.3 µM (active) in [1]; 52.4 µM (active) in assay [3]; 78.4 µM (active) in assay [4]; 50.1 µM (active) in assay [8]; 51.3 µM (active) in [9]; 81.2 µM (active) in assay [10]. The results for the concentration at half-maximal activity (AC50) in [11] and in [14] were 74.9 µM (active) and 55.6 µM (active), respectively. Besides, the result in assay [2], in assay [5], in assay [6], in assay [7], in assay [17] and in [12] was inactive. Moreover, the result in assay [13], in assay [15] and in assay [16] was inactive.

One may read the AC50 as the concentration giving half of the maximal activity seen.
